Experimental data from PubChem BioAssay (NCATS).
Inconclusive results are not listed. Entries that show only a call come without a potency. Calls of active or inactive are those of the source. The call rests on the fitted dose curve; in most records, active means well fitted inhibition curve with a large enough effect; inconclusive means small, poorly fitted or top-dose-only effect; inactive means no such curve, though single readings can be large or run the other way.

biological target: Cytochrome P450 3A4 (Homo sapiens) (UniProt P08684); experiment: qHTS Assay for Inhibitors and Substrates of Cytochrome P450 3A4 (AID 884); conditions: recombinant CYP3A4, Luciferin-PPXE luminescence; series mostly up to 57.1 µM; further: nearly all actives have a fitted effect of over 50% in size
Sequence (P08684 whole entry, looked up): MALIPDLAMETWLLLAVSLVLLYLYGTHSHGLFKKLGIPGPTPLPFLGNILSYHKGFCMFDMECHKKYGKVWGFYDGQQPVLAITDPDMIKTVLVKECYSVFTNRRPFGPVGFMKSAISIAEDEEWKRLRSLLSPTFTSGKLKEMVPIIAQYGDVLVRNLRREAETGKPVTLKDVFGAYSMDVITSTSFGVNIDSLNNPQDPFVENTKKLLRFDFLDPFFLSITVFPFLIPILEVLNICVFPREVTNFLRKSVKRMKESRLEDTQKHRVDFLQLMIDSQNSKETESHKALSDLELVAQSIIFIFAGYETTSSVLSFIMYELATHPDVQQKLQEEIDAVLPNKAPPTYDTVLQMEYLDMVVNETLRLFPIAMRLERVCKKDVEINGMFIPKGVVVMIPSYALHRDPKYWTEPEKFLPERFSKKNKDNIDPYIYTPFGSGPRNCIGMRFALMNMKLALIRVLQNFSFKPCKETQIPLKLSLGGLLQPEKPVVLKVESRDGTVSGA
Summary of the method: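 Luminescent readout of luciferin produced by CYP3A4 (20 nM) dealkylation of Luciferin-PPXE, 25 uM (its KM). NADPH-driven reaction ran 60 min at RT after 10 min compound preincubation; data scaled to 57 uM ketoconazole as 100% inhibition.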
Potency means the concentration at half of the fitted maximal effect.

SMILES | Potency
FC(F)(F)c1ccc(CN2C[C@@H]3C(c4ccccc4)C4(c5cccnc5)CC3(C4)[C@H]2c2ccccc2)cc1 (stereo partly drawn) | 15.8 µM (active)
COC(=O)[C@@H]1C[C@@]2(O)[C@H](O)[C@H](O)[C@H](O)C[C@H]2N1Cc1cccc2ccccc12 | inactive
CC(C)=CCC/C(C)=C/CO/N=C1/C[C@@H](O)[C@@H](O)[C@@H]2[C@@H]3C(=O)N(Cc4ccc5c(c4)OCO5)C(=O)[C@H]3CC[C@H]12 | 1.58 µM (active)
OB(O)c1ccc(Cl)s1 | inactive
Cn1c(=O)c(C(=O)COC(=O)c2cc(C(F)(F)F)nc3c(C(F)(F)F)cccc23)c(N)n(Cc2ccccc2)c1=O | inactive
CN(C)/C=N/c1cc(=O)[nH]c(=O)n1Cc1ccccc1 | inactive
CCC1=C2CC[C@H]3C(=O)N(C)C(=O)[C@H]3[C@H]2[C@@]2(C)C(=O)N(CC3CC3)C(=O)N2C1=O | inactive
O=Cc1ccsc1B(O)O | inactive
